For the test, the target named is AMP-activated protein kinase, AMPK (Homo sapiens) (UniProt P54646+O43741+P54619+Q9UGJ0+Q9Y478+Q13131+Q9UGI9). Nature of the test: AMP-dependent Kinase enzyme assay. An in vitro enzyme assay that detects ADP turnover that is directly proportional to AMPK activity. This uses naive AMPK that is activated during the assay with MK-8722. The format is functional. Details: scale not given: direction of the effect not stated beside the values. Conditions: 30 µM.
On to `CC(C)CC(=O)N1Cc2ccccc2CC1C(=O)Nc1nncs1` (stereo unspecified), for which the Percent Effect was -25.1%.
`Cc1cc(C(=O)N2CCN(c3ncc4c(n3)CCOC4)CC2)sc1C`: the Percent Effect turned out to be 16.3%.
In the case of `COc1ccccc1CN(Cc1nc(CC(C)C)no1)C1CC1`, the Percent Effect came to 14.9%.
To `COc1ncc(NCc2cc(C#N)cs2)cc1C(N)=O` belongs 6.61%.
To `O=C(NCc1ccc(-n2cncn2)nc1)c1cc(Cl)ccn1` belongs -4.58%.
As for `CC(=O)N1CCC(Cc2ccc(-c3ccnn3C)nc2)CC1`, the figure is -2.26%; as for `CNC(=O)COC(=O)c1ccn(-c2ccc(Cl)c(Cl)c2)n1`, 1.87%; as for `O=C(CCC1CCCO1)NCCCO` (stereo unspecified), -4.81%.
Regarding `Cc1cccc(C)c1Nc1noc2c1CN(C(=O)c1c[nH]nc1C)CC2`, the Percent Effect is 6.37%.
To `Cc1nonc1CNC(=O)C(C)Oc1ccccc1F` (stereo unspecified) belongs 5.55%.
To `O=C(c1cccnc1)N1CCOC(Cc2ccccc2Cl)C1` (stereo unspecified) belongs 11%; to `O=C(c1cnc2ccccn12)N1CCCC(c2ccn[nH]2)C1` (stereo unspecified), 7.56%.
On to `Cc1cc(CNC(=O)NCCC(=O)N2CCCc3ccccc32)no1`, for which the Percent Effect is -5.1%.
`Cc1cccnc1NC(=O)c1ccc(F)c(S(=O)(=O)NC2CC2)c1`: the Percent Effect is -4.18%.
As for `CN(Cc1nc(N)nc(N(C)C)n1)Cc1cccc2ccccc12`, the figure is -3.23%; as for `CCSc1cc(C(=O)N(C(C)C)C2CC2)ccn1`, 0.102%.
In the case of `NCC(CO)Cc1cccc(OC(F)(F)F)c1` (stereo unspecified), the Percent Effect was -3.22%.
As for `CC(C)NC(=O)C1(Cc2ccccc2-c2ccccc2)CCCNC1` (stereo unspecified), the figure is 13.9%.
As for `CN(C)Cc1ccc(C(=O)N2CCCC(COc3ccc(F)cc3)C2)o1` (stereo unspecified), the figure is 7.84%; as for `Cc1ncsc1C(=O)N1CC[C@@]2(O)CCN(C(=O)N3CCCC3)C[C@H]2C1`, -1.97%.
To `CN(C)C(C(=O)N1CCN(CCn2cccc2)CC1)c1cccc(F)c1` (stereo unspecified) belongs -11.9%.

These data come from ChEMBL document CHEMBL3988442, “University of Dundee, Small-Polar-MMV Screening Library” (2021).
